Test results reported in PubChem BioAssay (NCATS).
Inconclusive results are not listed. Activity calls are given as the source filed them. Unless noted, the call rests on the fitted dose curve; in most records, active means well fitted curve in the direction sought with a large enough effect; inconclusive means small, poorly fitted or top-dose-only effect, or another doubt; inactive means no such curve, though single readings can be large; an effect the other way counts as inactive or inconclusive.

Tests used:
[1] = molecular target: Atrial natriuretic peptide receptor 2 (Homo sapiens) (UniProt P20594); assay: Natriuretic polypeptide receptor (hNpr2) antagonism - Pilot subtype selectivity assay (AID 1347050; calls by dose curve; further: on the % scale 0 is the no-effect control and ±100 the full control effect)
Chain of Atrial natriuretic peptide receptor 2 (Homo sapiens) (P20594 whole entry, looked up): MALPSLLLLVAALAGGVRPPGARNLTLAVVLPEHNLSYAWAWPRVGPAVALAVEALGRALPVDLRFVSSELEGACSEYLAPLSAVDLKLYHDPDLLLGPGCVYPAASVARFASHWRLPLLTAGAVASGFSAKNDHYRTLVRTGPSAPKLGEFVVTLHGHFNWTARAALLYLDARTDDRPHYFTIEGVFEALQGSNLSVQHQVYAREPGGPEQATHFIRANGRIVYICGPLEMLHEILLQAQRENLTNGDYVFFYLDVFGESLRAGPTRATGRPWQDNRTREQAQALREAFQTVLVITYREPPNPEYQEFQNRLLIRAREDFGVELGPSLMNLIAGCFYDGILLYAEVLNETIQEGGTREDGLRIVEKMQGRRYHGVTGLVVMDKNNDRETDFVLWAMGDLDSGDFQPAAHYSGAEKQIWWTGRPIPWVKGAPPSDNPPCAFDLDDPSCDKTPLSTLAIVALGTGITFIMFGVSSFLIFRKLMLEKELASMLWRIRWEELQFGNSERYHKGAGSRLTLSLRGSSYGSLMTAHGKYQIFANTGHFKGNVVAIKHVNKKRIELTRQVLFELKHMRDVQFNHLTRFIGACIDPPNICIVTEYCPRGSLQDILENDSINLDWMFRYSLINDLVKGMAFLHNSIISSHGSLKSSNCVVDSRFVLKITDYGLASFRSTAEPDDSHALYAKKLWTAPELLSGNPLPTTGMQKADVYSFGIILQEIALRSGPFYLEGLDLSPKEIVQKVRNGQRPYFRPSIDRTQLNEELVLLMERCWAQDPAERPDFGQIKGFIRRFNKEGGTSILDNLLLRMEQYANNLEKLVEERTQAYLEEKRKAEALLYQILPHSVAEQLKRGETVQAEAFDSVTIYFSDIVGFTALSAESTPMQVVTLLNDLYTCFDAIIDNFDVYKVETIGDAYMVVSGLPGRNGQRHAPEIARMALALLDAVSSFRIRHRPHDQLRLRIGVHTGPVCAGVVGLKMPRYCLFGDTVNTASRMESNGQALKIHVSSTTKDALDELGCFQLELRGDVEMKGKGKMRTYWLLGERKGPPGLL
How it was run: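 Luminescence from a genetically encoded cGMP luciferase biosensor in hNpr2-expressing HEK293 cells is read before and 20 min after adding 1 nM hNppC. Test compounds, in interplate 1:5 titrations, are added 30-50 min ahead of the agonist.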

[2] = NS1 protein of Zika virus - qHTS assay to identify small molecule inhibitors in human HEK 293 cells (AID 1347053);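 further: series mostly up to about 46 µM; plate controls were infected untreated cells for no effect and uninfected cells for full effect; nearly all actives have a fitted effect of over 55% in size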
How it was run: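 Compound-treated (1 h pre-infection) HEK 293 cells infected with ZIKV MR766, MOI = 0.5; after 24 h at 37 C, NS1 read by TR-FRET; data normalized to uninfected and infected controls.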

[3] = molecular target: T1, Tyrosine-protein phosphatase non-receptor type substrate 1 (Homo sapiens) + Leukocyte surface antigen CD47 (Homo sapiens) (UniProt P78324+Q08722); assay: CD47-SIRPalpha protein protein interaction - HTRF assay qHTS validation (AID 1347058; active means well fitted curve in the direction sought with a large enough effect in the signal ratio, not every such curve was filed as active; the % refers to the signal ratio; further: series mostly up to about 38 µM; 0% is about no effect)
T1 sequence (P78324 whole entry, looked up, the tested form may be a part): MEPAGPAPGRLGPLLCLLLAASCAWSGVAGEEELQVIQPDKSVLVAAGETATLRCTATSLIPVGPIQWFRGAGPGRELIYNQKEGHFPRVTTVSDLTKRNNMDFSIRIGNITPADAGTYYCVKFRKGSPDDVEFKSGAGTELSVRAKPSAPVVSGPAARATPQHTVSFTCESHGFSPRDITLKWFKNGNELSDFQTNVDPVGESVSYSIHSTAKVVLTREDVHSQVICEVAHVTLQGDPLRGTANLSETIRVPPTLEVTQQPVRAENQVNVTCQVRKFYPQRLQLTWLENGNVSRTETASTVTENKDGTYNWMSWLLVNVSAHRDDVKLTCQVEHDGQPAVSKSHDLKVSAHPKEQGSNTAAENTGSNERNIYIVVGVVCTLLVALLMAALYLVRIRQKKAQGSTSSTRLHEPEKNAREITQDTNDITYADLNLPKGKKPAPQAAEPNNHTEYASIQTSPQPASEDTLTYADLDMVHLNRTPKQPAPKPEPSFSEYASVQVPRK
T1 sequence (Q08722 whole entry, looked up, the tested form may be a part): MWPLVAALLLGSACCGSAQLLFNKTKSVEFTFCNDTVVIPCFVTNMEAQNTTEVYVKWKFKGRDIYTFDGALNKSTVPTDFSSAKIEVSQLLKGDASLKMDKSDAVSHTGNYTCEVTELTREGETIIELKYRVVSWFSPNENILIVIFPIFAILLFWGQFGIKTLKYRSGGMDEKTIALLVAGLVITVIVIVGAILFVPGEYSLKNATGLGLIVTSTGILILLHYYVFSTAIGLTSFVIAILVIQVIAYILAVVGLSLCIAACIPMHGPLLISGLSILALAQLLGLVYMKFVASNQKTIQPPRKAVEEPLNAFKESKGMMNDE
How it was run: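 Soluble extracellular domains (6His-CD47, Avi-tag-biotinylated SIRPalpha) in PBS pH 7.4 with 0.05% IGEPAL CA-630. Compounds were preincubated 30 min at RT with CD47 and anti-His-Eu, then SIRPalpha and SAV-XL665 were added. TR-FRET 665/615 ratio.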

[4] = molecular target: T1, Tyrosine-protein phosphatase non-receptor type substrate 1 (Homo sapiens) + Leukocyte surface antigen CD47 (Homo sapiens); assay: CD47-SIRPalpha protein protein interaction - Alpha assay qHTS validation (AID 1347059);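 further: bead proximity luminescence from CD47 binding SIRPalpha after compound preincubation with SIRPalpha; on the % scale 0 is the no-effect control and ±100 the full control effect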
How it was run: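 SIRPalpha-biotin 25 nM + cpd, 30 min RT, dark; add CD47-His 12.5 nM, 30 min; add Ni-NTA/SAV beads 10 ug/mL, 30 min; AlphaScreen. Buffer PBS pH 7.4 + 0.05% IGEPAL CA-630. Non-biotinylated SIRPalpha as control inhibitor.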

[5] = molecular target: Parathyroid hormone/parathyroid hormone-related peptide receptor (Homo sapiens) (UniProt Q03431); assay: qHTS for PTHR1 Agonists: Optimization Screen against the NCGC LOPAC library (AID 1347079);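 further: GloSensor cAMP luminescence in HEK-293 GP2 cells expressing human PTHR1 with IBMX; 0% is about no effect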
Chain of Parathyroid hormone/parathyroid hormone-related peptide receptor (Homo sapiens) (Q03431 whole entry, looked up): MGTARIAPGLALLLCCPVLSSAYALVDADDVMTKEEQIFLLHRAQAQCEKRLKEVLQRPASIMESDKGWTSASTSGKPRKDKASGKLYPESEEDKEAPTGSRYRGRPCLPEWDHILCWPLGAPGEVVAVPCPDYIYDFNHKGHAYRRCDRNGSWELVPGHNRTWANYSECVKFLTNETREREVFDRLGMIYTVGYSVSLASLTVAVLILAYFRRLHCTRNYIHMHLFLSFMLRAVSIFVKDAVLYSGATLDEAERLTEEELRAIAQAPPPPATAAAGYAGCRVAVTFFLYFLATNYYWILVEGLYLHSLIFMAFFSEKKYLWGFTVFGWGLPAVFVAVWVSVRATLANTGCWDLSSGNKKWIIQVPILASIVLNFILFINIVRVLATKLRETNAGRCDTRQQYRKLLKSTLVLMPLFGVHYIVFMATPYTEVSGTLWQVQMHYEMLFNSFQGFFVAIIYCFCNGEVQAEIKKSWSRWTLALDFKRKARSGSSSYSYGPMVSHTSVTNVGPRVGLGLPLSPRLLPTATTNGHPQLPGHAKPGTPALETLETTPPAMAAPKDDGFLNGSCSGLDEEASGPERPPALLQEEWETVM
How it was run: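 Signal increase flags agonism. GP2 cells, derived from HEK-293, express human PTHR1 and a GloSensor cAMP construct.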

[6] = qHTS of pediatric cancer cell lines to identify multiple opportunities for drug repurposing: Primary screen for TC32 cells (AID 1347089); further: on the % scale 0 is the no-effect control and ±100 the full control effect; nearly all actives have a fitted effect of over 60% in size
How it was run: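 Luminescent ATP read-out (CellTiter-Glo) of metabolically active TC32 cells after 48 h exposure. Concentration-response curves came from 11-point (MIPE, 0.78 nM–46 µM) or 8-point (NPC, 0.59 nM–46 µM) primary titrations; follow-up used 11 points.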

[7] = qHTS of pediatric cancer cell lines to identify multiple opportunities for drug repurposing: Primary screen for DAOY cells (AID 1347090);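 further: series mostly up to about 46 µM; plate controls were DMSO for no effect and bortezomib for full effect; nearly all actives have a fitted effect of over 55% in size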
How it was run: (§1)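 Viability measured as metabolically active cells via CellTiter-Glo luminescence following 48 hours of compound exposure, 11-point dilutions in confirmatory testing. 500-1,000 cells/well plated 5 hours before dosing; controls were DMSO and 2.3 µM bortezomib.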

[8] = qHTS of pediatric cancer cell lines to identify multiple opportunities for drug repurposing: Primary screen for SJ-GBM2 cells (AID 1347091);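 further: plate controls were DMSO neutral control for no effect and bortezomib for full effect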
How it was run: as §1

[9] = qHTS of pediatric cancer cell lines to identify multiple opportunities for drug repurposing: Primary screen for A673 cells (AID 1347092); further: on the % scale 0 is the no-effect control and ±100 the full control effect; nearly all actives have a fitted effect of over 45% in size
How it was run: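 Cell viability of A673 measured by CellTiter-Glo ATP luminescence after 48 hours compound exposure. Dilution series spanned 0.78 nM to 46 µM (MIPE, 11-point) or 0.59 nM to 46 µM (NPC, 8-point); bortezomib 2.3 uM positive control.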

[10] = molecular target: T1, Tyrosine-protein phosphatase non-receptor type substrate 1 (Homo sapiens) + Leukocyte surface antigen CD47 (Homo sapiens); assay: CD47-SIRPalpha protein protein interaction - LANCE assay qHTS validation (AID 1347057; active means well fitted curve in the direction sought with a large enough effect in the signal ratio, with a control signal flat, not every such curve was filed as active; the % refers to the signal ratio; further: series mostly up to about 38 µM; 0% is about no effect)
How it was run: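 Inhibition of soluble CD47/SIRPalpha ectodomain association by titrated compounds, measured as 665/615 nm time-resolved FRET ratio after sequential 30 min room-temperature incubations.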

C[C@]12CC[C@@H]3c4ccc(O)cc4CC[C@H]3[C@@H]1CCC2=O
inactive: Potency [1] | Potency [2] | outcome [3] | outcome [4] | Potency [5] | Potency [6] | Potency [7] | Potency [8] | Potency [9]

CNCC(O)c1ccc(O)c(O)c1 (configuration not stated)
inactive: Potency [1] | Potency [2] | outcome [3] | outcome [4] | Potency [5] | Potency [6] | Potency [7] | Potency [8]

CN(C)CCOC(C)(c1ccccc1)c1ccccn1 (configuration not stated)
inactive: Potency [1] | Potency [2] | outcome [3] | outcome [4] | Potency [5] | Potency [6] | Potency [7] | Potency [8] | Potency [9]

CC(C)(C)[C@]1(O)CCN2C[C@H]3c4ccccc4CCc4cccc(c43)[C@@H]2C1
inactive: Potency [1] | Potency [2] | outcome [3] | outcome [4] | Potency [5]

Nc1ncnc2c1ncn2[C@@H]1O[C@H](CO)[C@@H](O)[C@H]1O
inactive: Potency [1] | Potency [2] | outcome [3] | outcome [4] | Potency [5] | Potency [7] | Potency [8]

CCCn1cnc2c1c(=O)n(CCCCC(C)=O)c(=O)n2C
inactive: Potency [1] | Potency [2] | outcome [3] | outcome [4] | Potency [5] | Potency [6] | Potency [7] | Potency [8] | Potency [9]

CCN(CC)CCNC(=O)c1cc(Cl)c(N)cc1OC
inactive: Potency [1] | Potency [2] | outcome [10] | outcome [3] | outcome [4] | Potency [5] | Potency [6] | Potency [7] | Potency [8] | Potency [9]

CNC(=O)Oc1ccc2c(c1)[C@]1(C)CCN(C)[C@@H]1N2C
inactive: Potency [1] | Potency [2] | outcome [10] | outcome [4] | Potency [5] | Potency [6] | Potency [7] | Potency [8] | Potency [9]

NC(=O)c1ncn([C@@H]2O[C@H](CO)[C@@H](O)[C@H]2O)n1
inactive: Potency [1] | Potency [2] | outcome [3] | outcome [4] | Potency [5] | Potency [6] | Potency [7] | Potency [8] | Potency [9]

C[C@](N)(Cc1ccc(O)cc1)C(=O)O
inactive: Potency [1] | Potency [2] | outcome [3] | outcome [4] | Potency [5] | activity change, negative = cytotoxic [6] 12.9% [at 4.81 µM] | activity change, negative = cytotoxic [8] 11.8% [at 4.84 µM]

CC/C=C(\C(=O)N[C@@H]1C(=O)N2C(C(=O)OCOC(=O)C(C)(C)C)=C(COC(N)=O)CS[C@H]12)c1csc(N)n1
inactive: Potency [2] | Potency [6] | Potency [7] | Potency [8] | Potency [9]

CN1[C@@H]2CC[C@H]1CC(OC(=O)C(O)c1ccccc1)C2 (some centres not stated)
inactive: Potency [2] | Potency [6] | Potency [7] | Potency [8] | Potency [9]

CCCCN1CCCC[C@H]1C(=O)Nc1c(C)cccc1C
inactive: Potency [2] | Potency [6] | Potency [7] | Potency [8] | Potency [9]

Cc1cc(CC(=O)O)n(C)c1C(=O)c1ccc(Cl)cc1
inactive: Potency [2] | Potency [6] | Potency [7] | Potency [8] | Potency [9]

O=c1cc(CO)occ1O
inactive: Potency [2] | Potency [6] | Potency [7] | Potency [8] | Potency [9]

Cc1ncc(COP(=O)(O)O)c(C=O)c1O
inactive: Potency [2] | Potency [6] | Potency [7] | Potency [8] | Potency [9]

CC(=O)NC(Cc1ccccc1)C(=O)O (configuration not stated)
inactive: Potency [2] | Potency [6] | Potency [7] | Potency [8] | Potency [9]

O=C1O[C@H](CO)[C@@H](O)[C@H](O)[C@H]1O
inactive: Potency [2] | Potency [6] | Potency [7] | Potency [8] | Potency [9]

O=C(Oc1ccccc1C(=O)O)c1ccccc1O
inactive: Potency [2] | Potency [6] | Potency [7] | Potency [8] | Potency [9]

N[C@@H](CSSC[C@H](N)C(=O)O)C(=O)O
inactive: activity change, negative = inhibition [2] -26.2% [at 0.593 µM] | activity change, negative = cytotoxic [6] 5.9% [at 0.594 µM] | activity change, negative = cytotoxic [7] 14.8% [at 0.597 µM] | activity change, negative = cytotoxic [8] 12.9% [at 0.597 µM] | activity change, negative = cytotoxic [9] -1.55% [at 0.597 µM]

Oc1cn2c(n1)Nc1ccc(Cl)c(Cl)c1C2
inactive: Potency [2] | Potency [6] | Potency [7] | Potency [8] | Potency [9]

C[C@H]1O[C@H](O[C@H]2[C@H](O)[C@@H](O)[C@@H](O[C@H]3[C@H](O)[C@@H](O)[C@H](O)O[C@@H]3CO)O[C@@H]2CO)[C@H](O)[C@@H](O)[C@@H]1N[C@H]1C=C(CO)[C@@H](O)[C@H](O)[C@H]1O
inactive: Potency [2] | Potency [6] | Potency [7] | Potency [8] | Potency [9]

CCCCC/C(C=O)=C\c1ccccc1
inactive: Potency [2] | Potency [6] | Potency [7] | Potency [8] | Potency [9]

NC(CSCC(=O)O)C(=O)O (configuration not stated)
inactive: Potency [2] | Potency [6] | Potency [7] | Potency [8] | Potency [9]

Cc1cc2c(cc1S(N)(=O)=O)S(=O)(=O)CCC2
inactive: Potency [2] | Potency [6] | Potency [7] | Potency [8] | Potency [9]

CC(C)(C)NCC(O)COc1ccc(NC(=O)NC2CCCCC2)cc1 (configuration not stated)
inactive: Potency [2] | Potency [6] | Potency [7] | Potency [8] | Potency [9]

CCCCOc1cc(C(=O)OCCN(CC)CC)ccc1N
inactive: Potency [2] | Potency [6] | Potency [7] | Potency [8] | Potency [9]

CC1=C(C/C=C(\C)CCC[C@H](C)CCC[C@H](C)CCCC(C)C)C(=O)c2ccccc2C1=O
inactive: Potency [2] | Potency [6] | Potency [7] | Potency [8] | Potency [9]
